Source: PubChem BioAssay AID504329 (Southern Research Specialized Biocontainment Screening …, 2011)
Out of some 340,000 compounds screened, about 1,000 (0.29%) were called active. The list is a sample of the results. Results with a measured potency or affinity are listed apart. Values without a mark were called inactive. Cut-off read from the data, not from the text of the source: inconclusive = inhibition above about 27% without an active follow-up result; inactive = below that.

Assay: H1N1 influenza NS1A inhibitors, functional cell based assay (AID 504329)
Settings: percent inhibition, at 12.5 µM, stronger effect = higher value

Point of comparison: O=C1c2ccccc2-c2c1cccc2C(=O)N1CCCCC1, inhibition -10.6%. Against it:
- CC(NC(=O)COC(=O)/C=C/c1ccco1)c1ccccc1 (stereo not drawn) — higher, -3.74%
- CCOC(=O)c1ccccc1NC(=O)CSc1nc(N)cc(=O)[nH]1 — higher, -7.55%
- CN(C)C(=O)c1ccc(NC(=O)COc2cccc(Oc3ccccc3)c2)cc1 — higher, -4.79%
- CC(C)CCC(C(=O)O)C(C)CC(=O)NC1CCCCC1 (stereo not drawn) — higher, 4.04%
- CCC(C)[C@H](NC(=O)N1CC(=O)Nc2ccccc21)C(=O)N1CCC(C(=O)O)CC1 (stereo partly drawn) — higher, 1.95%
- Cc1cccc(N(C(=O)CNC(=O)c2ccco2)C(C(=O)NC2CCCC2)c2ccncc2)c1C (stereo not drawn) — higher, 6.68%
- CCCn1cc(CN2CCC(n3nccc3NC(=O)CCOc3ccccc3)CC2)c(C)n1 — higher, 3.28%
- CN1CCN(c2ccc(S(=O)(=O)N3CCCCC3)cn2)CC1 — higher, -0.41%
- O=C(COC(=O)c1cc([N+](=O)[O-])ccc1N1CCOCC1)Nc1ccc(Cl)cc1 — higher, -5.7%
- Cc1cccc(C)c1C(=O)N[C@@H](Cc1ccccc1)C(=O)O — higher, 2.25%
- O=C(N/N=C/c1ccccc1O)NC12CC3CC(CC(C3)C1)C2 — higher, -3.3%
- O=C(NN=Cc1ccccc1O)C1CC1 — lower, -17.2%
- O=c1[nH]c2cc(Cl)c(Cl)cc2o1 — higher, -8.2%
- O=C(COC(=O)C1(c2ccccc2)CC1)NNC(=O)c1ccccc1F — lower, -15.8%
- Cc1c(N=Nc2c(O)n(C)c(=O)n(C)c2=O)c(=O)n(-c2ccccc2)n1C — higher, 3.65%
- Cc1c(N=Nc2ccc(O)cc2)c(=O)n(-c2ccccc2)n1C — higher, -3.89%
- CC1(C)CC(=O)C(N=Nc2c(Cl)cc(Cl)cc2Cl)=C(O)C1 — higher, 9.91%
- CC1(C)CC(=O)C(N=Nc2ccc(-c3ccccc3)cc2)=C(O)C1 — higher, 10.2%
- Cc1cc(NC(=O)CC(C)C)c(=O)n(Cc2c(F)cccc2Cl)c1 — higher, -1.36%
- Cc1ccc(S(=O)(=O)N2CCN(C(=O)CC3CCCC3)CC2)cc1 — higher, 2.13%
- Cc1cc(C)c2nc(SCC(=O)NNC(=O)c3ccco3)c(C)cc2c1 — higher, -0.91%
- Cc1ccc(S(=O)(=O)N2CCCCC2)cc1C(=O)N1CCCCCC1 — lower, -15.6%
- CCOC(=O)C1CCN(C2CCN(C(=O)c3oc4c(F)cccc4c3C)CC2)CC1 — higher, -2%
- Cc1ccc(S(=O)(=O)N(CCC(=O)NCc2ccccc2F)c2ccccc2)cc1 — lower, -14.3%
- CC(=O)c1ccc(NC(=O)Nc2ccc(Br)cc2C)cc1 — higher, 1.12%
- C=C(C)COc1ccc(-c2[nH]ncc2Oc2ccccc2OC)c(O)c1 — higher, -3.04%
- O=[N+]([O-])c1ccccc1/C=C/C=N/N1CCCCC1 — higher, 4.44%
- O=[N+]([O-])c1ccccc1/C=N\N1CCN(c2ccccc2)CC1 — higher, 17%
- CCN(CCN(C)C)C(=O)c1ccc2c(c1NCCO)C(=O)c1ccccc1C2=O — higher, 12.9%
- O=C1c2ccccc2-c2c1cccc2C(=O)N1CCCCCC1 — higher, -0.29%
- O=C1c2ccccc2C(=O)c2c1ccc(C(=O)N1CCCCC1)c2NCCO — higher, 21.2%
- O=C(O)c1ccc2c(c1Nc1ccccc1)C(=O)c1ccccc1C2=O — higher, 16.9%
- CC1CC(C)CN(C(=O)c2cccc3c2-c2ccccc2C3=O)C1 (stereo not drawn) — lower, -15%
- CCNc1c(C(=O)O)ccc2c1C(=O)c1ccccc1C2=O — higher, 10.3%
- CC1CCCN(C(=O)CN2C(=O)c3ccccc3C2=O)C1 (stereo not drawn) — higher, -0.8%
- CCOC(=O)c1sc(C)c2c(=O)n(CCCN3CCOCC3)cnc12 — higher, -0.01%
- Cc1cc(C(=O)NCc2cccnc2)n(-c2ccccc2)n1 — higher, 24.2%
- CC(C)(C)OC(=O)N[C@H](C(=O)OC(C)(C)C)c1ccc(C(F)(F)F)cc1 — higher, 8.11%
- COC(=O)CNC(=O)Cn1c(=O)n(Cc2ccc(F)cc2)c(=O)c2sccc21 — higher, 0.76%
- COc1ccc(CCC(=O)NCCS(=O)(=O)N2CCN(c3ccc(OC)cc3)CC2)cc1 — higher, 1.44%
- COC(=O)c1sc2ncccc2c1OCc1cccc(Cl)c1 — higher, 1.6%
- Cc1cc(C)cc(OCC(=O)Nc2nonc2NC(=O)COc2cc(C)cc(C)c2)c1 — higher, -4.28%
- Nn1c(SC/C=C/c2ccccc2)nnc1-c1cccnc1 — higher, -6.35%
- Nn1c(SC/C=C/c2ccccc2)nnc1-c1ccncc1 — higher, -1.07%
- CN(c1ncc(C(F)(F)F)cc1Cl)N1C(=O)c2cccc(N)c2C1=O — higher, -4.28%
- COc1ccccc1N1CCN(C(=O)c2sc3ncn(CC(=O)N4CCC(C)CC4)c(=O)c3c2C)CC1 — higher, 6.39%
- CN(Cc1nc(CC2CC2)no1)CC12CC3CC(CC(C3)C1)C2 — higher, -6.9%
- O=C(c1ccc(O)cc1)c1ccc(Cl)cc1 — higher, -10.1%
- O=C(c1ccc(O)cc1)c1ccc(C(=O)c2ccc(O)cc2)cc1 — lower, -19.1%
- CCOCCCNC(=O)C1c2ccccc2C(=O)N2CCc3ccccc3C12 (stereo not drawn) — higher, 24.7%
- CC(C)Nc1ccccc1 — higher, -4.73%
- COc1ccccc1Nc1ccc(N)cc1 — higher, 10.9%
- COc1ccc(Nc2cccccc2=O)cc1 — higher, -2.41%
- Cc1ccc(Nc2cccccc2=O)cc1 — higher, -5.45%
- CC(=O)Nc1ccc(Nc2ccccc2)cc1 — higher, -4.36%
- Cc1ccc(Nc2ccccc2)cc1 — higher, 9.38%
- COc1ccc(Nc2cccc3ccccc23)cc1 — higher, -1.24%
- Nc1ccccc1Nc1ccccc1 — higher, 18.3%
- CC(CN1CCN(C)CC1)OC(=O)c1cccc(F)c1 (stereo not drawn) — higher, -2.72%
- COc1cc(OC)c(CN2CCC(Cc3ccccc3)CC2)cc1Br — lower, -20.9%
- COc1ccc(NC(=O)CSc2nc3[nH]ncc3c(=O)[nH]2)cc1OC — higher, -0.08%
- COc1cccc(CNc2nc3nc(C)c(Cl)c(C)n3n2)c1 — higher, 0.89%
